Experimental data taken from PubChem BioAssay (NCI).
Compounds without any hit were thinned out: in the full panel of roughly 83,000, 20% have a hit.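 How to read the values: 0–100, growth inhibition (40 = 60% inhibited); 0, no net growth; -100 to 0, cell death (-40 = 40% of starting cells died; -100 = all dead).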 Calls of active or inactive are those of the source. Rule for the calls: active = growth percent below 10; inactive = the rest.

system: LOX IMVI melanoma; assay: NCI-60 one-dose screen, 48 h (100 = growth as untreated, 0 = no growth, -100 = all killed); details: 10 µM unless noted

Structure (SMILES)	growth
COC(=O)[C@]12CC[C@@H](C)[C@H](C)[C@@H]1C1=CC(=O)[C@@H]3[C@@]4(C)C[C@@H](OC(C)=O)[C@H](OC(C)=O)[C@@](C)(COC(C)=O)[C@@H]4C(=O)C[C@@]3(C)[C@]1(C)CC2	50.8% (inactive)
COc1ccc(/C(=C\c2ccc3c(c2)OCO3)C(=O)Nc2nc3ccccc3s2)cc1OC	102% (inactive)
CCCCC/C(=C\c1ccccc1)C1OC(C)C(C)O1 (stereo not drawn)	97.9% (inactive)
COc1ccc2c(c1)c(-c1nc(-c3c[nH]c4ncccc34)cs1)cn2CCNC(=O)OC(C)(C)C	71.9% (inactive)
COc1ccc(C2c3ccccc3NC(=O)N2C2CCN(C)CC2)c(OC)c1 (stereo not drawn)	103% (inactive)
COc1cccc(-c2nn(-c3ccccc3)cc2-c2ccnc(NCCCNS(=O)(=O)c3ccc(Cl)cc3)c2)c1	52.3% (inactive)
CC(CNc1nc(Nc2ccc(Cl)c(Cl)c2)nc(C(Cl)(Cl)Cl)n1)N(C)C (stereo not drawn)	-57.2% (active)
Oc1cc(/C=C/c2nc(N3CCOCC3)c3cc(Cl)c(Cl)cc3n2)cc(O)c1O	106% (inactive)
COC(=O)CCCCCn1c2ccccc2c2c3c(c4c5ccccc5[nH]c4c21)C(=O)N(O)C3=O	-65% (active)
NCCn1cc(-c2nc(-c3c[nH]c4ncccc34)cs2)c2ccccc21	89.9% (inactive)
O=C1c2ccccc2NC(c2cn(-c3ccccc3)nc2-c2cccnc2)N1Cc1ccccc1 (stereo not drawn)	80.2% (inactive)
COc1cnc2c(c1)C(=O)c1c-2n(CCCNCCN2CCOCC2)c(=O)c2cc([N+](=O)[O-])ccc12	-66.2% (active)
CCCCC[C@H]1C/C=C2/C(=O)C=C[C@@H]2C/C=C\CCCC(=O)O[C@@H](CCCCC)C/C=C2/C(=O)C=C[C@@H]2C/C=C\CCCC(=O)O1	-87.1% (active)
COc1ccc2c(c1)c(-c1nc(-c3c[nH]c4ncccc34)cs1)cn2CCCN1CCCCC1	-75.6% (active)
CCN(CC)CCCCCCNc1ccnc2cc(Cl)ccc12	78% (inactive)
c1cnc2[nH]cc(-c3csc(-c4cn(CCCN5CCCCC5)c5ccccc45)n3)c2c1	-67.6% (active)
COC(=O)[C@]12CC[C@@H](C)[C@H](C)[C@@H]1C1=CC[C@@H]3[C@@]4(C)CC(=O)[C@H](OC(=O)c5ccco5)[C@@]5(C)COC(=C45)C[C@@]3(C)[C@]1(C)CC2	6.2% (active)
CCN(CC)CCCCCNc1cc(OC(=O)c2ccccc2)cc2cccnc12	58.1% (inactive)
COc1cc2c(cc1-c1c(C)noc1C)ncc1nc(C3CC3)n([C@H](C)COC(F)F)c12	15.5% (inactive)
CCC(CC)C(=O)OC(C)COc1ccc(C(C)(C)C)cc1 (stereo not drawn)	106% (inactive)
CCCCN1CCCCn2c1nc1c2c(=O)n(C)c(=O)n1C	99% (inactive)
C[C@H]1OC(=O)/C=C/[C@@H](O)[C@@H](O)CCCCCCCC[C@@H]1O	102% (inactive)
CC[C@]12C=CCN3CC[C@@]4(c5cc([C@H]6CCC(=O)N6)c(OC)cc5N(C)[C@H]4[C@@](O)(C(=O)OC)[C@@H]1OC(C)=O)[C@@H]32	108% [2.5 µM] (inactive)

system: SK-MEL-28 melanoma; assay: as above; details: 10 µM unless noted

Structure (SMILES)	growth
COc1ccc(/C(=C\c2ccc3c(c2)OCO3)C(=O)Nc2nc3ccccc3s2)cc1OC	106% (inactive)
O=C1c2cccc3cccc(c23)C(=O)N1CC#Cc1ccc2c3c(cccc13)C(=O)N(CCO)C2=O	112% (inactive)
CCCCC/C(=C\c1ccccc1)C1OC(C)C(C)O1 (stereo not drawn)	106% (inactive)
COc1ccc2c(c1)c(-c1nc(-c3c[nH]c4ncccc34)cs1)cn2CCNC(=O)OC(C)(C)C	88.1% (inactive)
COc1ccc2c(c1)c1nc3cc(C)c(C)cc3nc1n2CCN(C)C	9.16% (active)
Oc1cc(/C=C/c2nc(N3CCOCC3)c3cc(Cl)c(Cl)cc3n2)cc(O)c1O	109% (inactive)
NCCn1cc(-c2nc(-c3c[nH]c4ncccc34)cs2)c2ccccc21	107% (inactive)
COc1cnc2c(c1)C(=O)c1c-2n(CCCNCCN2CCOCC2)c(=O)c2cc([N+](=O)[O-])ccc12	47.5% (inactive)
CCCCC[C@H]1C/C=C2/C(=O)C=C[C@@H]2C/C=C\CCCC(=O)O[C@@H](CCCCC)C/C=C2/C(=O)C=C[C@@H]2C/C=C\CCCC(=O)O1	-81.9% (active)
COc1ccc2c(c1)c(-c1nc(-c3c[nH]c4ncccc34)cs1)cn2CCCN1CCCCC1	-74.9% (active)
CCN(CC)CCCCCCNc1ccnc2cc(Cl)ccc12	106% (inactive)
N#Cc1c(-c2ccc(O)cc2)c2c(N)nn(-c3ccccc3)c2[nH]c1=O	109% (inactive)
CC(C)(C)c1[nH]nc2c1C(c1cc3ccccc3[nH]c1=O)Nc1cc(C(=O)OCc3ccccc3)ccc1N2 (stereo not drawn)	77.2% (inactive)
c1cnc2[nH]cc(-c3csc(-c4cn(CCCN5CCCCC5)c5ccccc45)n3)c2c1	-68.4% (active)
COC(=O)[C@]12CC[C@@H](C)[C@H](C)[C@@H]1C1=CC[C@@H]3[C@@]4(C)CC(=O)[C@H](OC(=O)c5ccco5)[C@@]5(C)COC(=C45)C[C@@]3(C)[C@]1(C)CC2	33% (inactive)
O=C1/C(=C\C(Cl)=C/c2ccc([N+](=O)[O-])cc2)SC(=S)N1CCc1ccc(O)cc1	-61.2% (active)
O=c1c(CNc2ccc(S(=O)(=O)Nc3ncccn3)cc2)coc2ccccc12	119% (inactive)
CCN(CC)CCCCCNc1cc(OC(=O)c2ccccc2)cc2cccnc12	121% (inactive)
COc1cc2c(cc1-c1c(C)noc1C)ncc1nc(C3CC3)n([C@H](C)COC(F)F)c12	63.5% (inactive)
COc1cc2nc(Cl)nc(Nc3cccc(C(=O)/C=C/c4ccc(F)cc4)c3)c2cc1OC	62.6% (inactive)
CN1CCN(CCOc2ccc(-c3cnc4c(-c5ccccc5F)cnn4c3)cc2)CC1	59.5% (inactive)
CN(C)CCCC1(c2ccc(F)cc2)OCc2cc(-c3ccc(C(F)(F)F)nc3)ccc21 (stereo not drawn)	81% (inactive)
Cn1cc(-c2nc(-c3c[nH]c4ncccc34)cs2)c2cc(Cl)ccc21	80.1% (inactive)
CCC(CC)C(=O)OC(C)COc1ccc(C(C)(C)C)cc1 (stereo not drawn)	101% (inactive)
NCCNc1nc(-c2ccccc2)nc2nc(-c3ccccc3)oc12	103% (inactive)
CCCCN1CCCCn2c1nc1c2c(=O)n(C)c(=O)n1C	117% (inactive)
CCc1nnc(NC(=O)c2ccoc2COc2ccccc2)s1	51.2% (inactive)
N#C/C(=C\c1ccc(-c2ccc(Br)cc2)o1)c1nc(-c2ccco2)cs1	100% (inactive)
NC1=C(C/C(N)=N\O)C(c2ccccc2Cl)c2c(ccc3ccccc23)O1 (stereo not drawn)	80.2% (inactive)
Cn1cccc1/C=C1/SC(=S)N(CCc2ccc(O)cc2)C1=O	57.3% (inactive)
